What all share (test): universal protein binding microarray (PBM); transcription factors of Arabidopsis thaliana; high values mean tight binding
Assay [1] addresses T1, GST-ANAC092(1-176) (Arabidopsis thaliana, UniProt Q9FKA0 1-176).
T1 sequence: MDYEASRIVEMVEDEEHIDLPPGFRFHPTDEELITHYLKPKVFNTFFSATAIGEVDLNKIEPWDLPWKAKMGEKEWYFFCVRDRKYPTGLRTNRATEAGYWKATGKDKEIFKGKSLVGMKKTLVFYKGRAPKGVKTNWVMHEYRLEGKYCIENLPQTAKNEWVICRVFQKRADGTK
The conditions noted are these: protein: recombinant; tags: GST; chain copies: 2; dsDNA, one strand shown. The method in brief:
(§1)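 Binding is expressed as the normalised enrichment score (E-score). Proteins carrying a GST tag, whether NAC-domain, full-length or DNA-binding-domain forms, were induced in cells, and zinc acetate was added for zinc-finger proteins. After purification on glutathione–Sepharose 4B and quantification by A280 or anti-GST western blot, each was applied in duplicate at 200 to 500 nM final to custom all-10-mer Agilent 4 × 180K arrays made double-stranded by primer extension. Gapped and ungapped 8-mers were scored.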

The target in assay [2] is GST-NTL6(1-168) (Arabidopsis thaliana, UniProt Q9SCK6 1-168). The conditions noted are these: protein: recombinant; tags: GST; chain copies: 2; dsDNA, one strand shown. In short, it runs like this:
as §1

In assay [3] the target is T2, GST-ANAC019 NAC domain (Arabidopsis thaliana, UniProt Q9C932 14-162).
T2 sequence: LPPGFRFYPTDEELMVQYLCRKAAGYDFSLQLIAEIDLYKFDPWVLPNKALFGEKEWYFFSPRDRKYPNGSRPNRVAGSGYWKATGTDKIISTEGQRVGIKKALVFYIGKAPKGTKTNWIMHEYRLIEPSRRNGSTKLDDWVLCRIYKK
The conditions noted are these: protein: recombinant; tags: GST; chain copies: 2; dsDNA, one strand shown. The method in brief: as §1

Assay [4] concerns the target T3, GST-ANAC055(1-171) (Arabidopsis thaliana, UniProt Q9LDY8 1-171).
T3 sequence: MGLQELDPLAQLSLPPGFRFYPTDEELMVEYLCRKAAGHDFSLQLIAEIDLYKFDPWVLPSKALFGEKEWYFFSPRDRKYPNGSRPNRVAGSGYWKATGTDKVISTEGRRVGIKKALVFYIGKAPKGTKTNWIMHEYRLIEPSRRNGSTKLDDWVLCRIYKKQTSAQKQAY
The conditions noted are these: protein: recombinant; tags: GST; chain copies: 2; dsDNA, one strand shown. In short, it runs like this:
as §1

The target in assay [5] is T4, GST-ATAF1 NAC domain (Arabidopsis thaliana, UniProt Q39013 7-158).
T4 sequence: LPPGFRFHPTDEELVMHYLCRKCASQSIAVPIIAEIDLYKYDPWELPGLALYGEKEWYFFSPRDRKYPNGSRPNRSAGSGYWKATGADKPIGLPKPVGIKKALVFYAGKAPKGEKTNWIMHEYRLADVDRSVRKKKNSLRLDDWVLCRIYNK
The note with it: protein: recombinant; tags: GST; chain copies: 2; dsDNA, one strand shown. The method in brief:
as §1

Assay [6] concerns the target T5, GST-ANAC092(1-285) full length (Arabidopsis thaliana, UniProt Q9FKA0 1-285).
T5 sequence: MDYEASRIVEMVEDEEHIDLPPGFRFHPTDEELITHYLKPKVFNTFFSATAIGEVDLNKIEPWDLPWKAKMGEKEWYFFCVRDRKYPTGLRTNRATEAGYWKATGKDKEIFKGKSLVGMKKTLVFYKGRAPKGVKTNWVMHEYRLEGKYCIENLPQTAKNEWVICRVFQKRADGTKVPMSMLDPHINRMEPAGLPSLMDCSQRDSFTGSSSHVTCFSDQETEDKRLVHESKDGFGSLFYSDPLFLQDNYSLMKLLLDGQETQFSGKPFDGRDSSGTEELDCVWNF
The conditions noted are these: protein: recombinant; tags: GST; chain copies: 2; dsDNA, one strand shown. In short, it runs like this:
as §1

Assay [7] has as its target T6, GST-NAP(1-166) (Arabidopsis thaliana, UniProt O49255 1-166).
T6 sequence: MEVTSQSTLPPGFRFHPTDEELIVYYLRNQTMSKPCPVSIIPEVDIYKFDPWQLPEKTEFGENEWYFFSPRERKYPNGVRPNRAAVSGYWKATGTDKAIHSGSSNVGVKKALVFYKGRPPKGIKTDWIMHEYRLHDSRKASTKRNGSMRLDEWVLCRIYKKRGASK
The conditions noted are these: protein: recombinant; tags: GST; chain copies: 2; dsDNA, one strand shown. In short, it runs like this:
as §1

Assay [8] deals with T7, GST-NST2(1-184) (Arabidopsis thaliana, UniProt Q9M274 1-184).
T7 sequence: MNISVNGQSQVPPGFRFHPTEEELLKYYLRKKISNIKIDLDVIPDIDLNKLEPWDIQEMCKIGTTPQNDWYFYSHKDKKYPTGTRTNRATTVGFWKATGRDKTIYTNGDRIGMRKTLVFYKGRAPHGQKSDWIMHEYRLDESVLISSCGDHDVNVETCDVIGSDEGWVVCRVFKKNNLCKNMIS
The note with it: protein: recombinant; tags: GST; chain copies: 2; dsDNA, one strand shown. The method in brief:
as §1

Assay [9] addresses T8, GST-SND1(1-203) (Arabidopsis thaliana, UniProt Q9LPI7 1-203).
T8 sequence: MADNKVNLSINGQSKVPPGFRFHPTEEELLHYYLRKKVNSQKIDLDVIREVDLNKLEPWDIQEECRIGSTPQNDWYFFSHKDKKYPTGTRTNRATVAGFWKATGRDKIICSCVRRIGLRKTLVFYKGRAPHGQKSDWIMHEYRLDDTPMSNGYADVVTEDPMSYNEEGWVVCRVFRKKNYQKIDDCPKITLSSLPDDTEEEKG
The note with it: protein: recombinant; tags: GST; chain copies: 2; dsDNA, one strand shown. The method in brief:
as §1

Assay [10] has as its target T9, GST-VND3 NAC domain (Arabidopsis thaliana, UniProt Q9FH59 12-162).
T9 sequence: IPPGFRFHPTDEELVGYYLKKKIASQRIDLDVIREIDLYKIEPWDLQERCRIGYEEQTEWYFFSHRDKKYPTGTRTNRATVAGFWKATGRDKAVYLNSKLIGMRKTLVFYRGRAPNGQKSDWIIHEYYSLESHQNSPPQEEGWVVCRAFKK
The note with it: protein: recombinant; tags: GST; chain copies: 2; dsDNA, one strand shown. In short, it runs like this: as §1

Assay [11] deals with T10, GST-VND7 NAC domain (Arabidopsis thaliana, UniProt Q9C8W9 9-158).
T10 sequence: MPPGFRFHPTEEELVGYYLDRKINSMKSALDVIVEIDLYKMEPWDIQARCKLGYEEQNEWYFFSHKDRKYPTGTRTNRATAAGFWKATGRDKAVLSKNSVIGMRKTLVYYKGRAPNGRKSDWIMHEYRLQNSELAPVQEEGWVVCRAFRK
The conditions noted are these: protein: recombinant; tags: GST; chain copies: 2; dsDNA, one strand shown. The method in brief: as §1

Assay [12] has as its target GST-WRKY1(266-371) (Arabidopsis thaliana, UniProt Q9SI37 266-371). The note with it: protein: recombinant; tags: GST; dsDNA, one strand shown. In short, it runs like this: as §1
The target of assay [13] is T11, GST-NTL8 NAC domain (Arabidopsis thaliana, UniProt Q9XIN7 14-156).
T11 sequence: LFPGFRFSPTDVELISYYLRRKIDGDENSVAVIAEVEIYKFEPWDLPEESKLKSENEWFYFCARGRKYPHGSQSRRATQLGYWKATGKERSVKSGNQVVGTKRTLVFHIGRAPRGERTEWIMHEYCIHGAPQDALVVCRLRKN
The conditions noted are these: protein: recombinant; tags: GST; chain copies: 2; dsDNA, one strand shown. The method in brief:
as §1

Sequence of GST-WRKY1(266-371) (Q9SI37 266-371): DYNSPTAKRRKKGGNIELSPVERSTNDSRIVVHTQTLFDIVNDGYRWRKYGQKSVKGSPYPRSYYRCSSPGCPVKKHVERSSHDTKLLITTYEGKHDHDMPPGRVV
Sequence of GST-NTL6(1-168) (Q9SCK6 1-168): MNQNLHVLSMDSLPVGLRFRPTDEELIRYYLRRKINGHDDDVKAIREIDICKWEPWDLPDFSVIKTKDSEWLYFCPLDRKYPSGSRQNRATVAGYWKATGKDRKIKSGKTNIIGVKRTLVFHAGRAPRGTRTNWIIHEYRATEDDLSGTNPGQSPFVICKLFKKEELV

CTACGTTA: the binding signal in [1] worked out at 0.323 E-score; in [2] it was 0.0691 E-score; in assay [3] it was 0.152 E-score; in assay [4] it was 0.144 E-score; in assay [5] it was 0.228 E-score; in assay [6] it was 0.382 E-score. In addition, the binding signal in assay [7] was determined as 0.135 E-score; in [8], 0.335 E-score; in assay [9], 0.478 E-score; in assay [10] it was 0.24 E-score; in assay [11], 0.164 E-score; in assay [12] it was 0.0835 E-score.
For CTTACTTA, the binding signal worked out at 0.205 E-score in [1]; 0.454 E-score in assay [2]; 0.164 E-score in [3]; 0.137 E-score in assay [4]; 0.154 E-score in assay [5]; 0.276 E-score in assay [6]. For the same sequence, the binding signal in [7] turned out to be 0.111 E-score; in [8], 0.221 E-score; in assay [13], 0.208 E-score; in assay [9] it was 0.317 E-score; in [10] it was 0.209 E-score; in assay [11], 0.106 E-score. The binding signal in assay [12] worked out at 0.235 E-score.
Regarding ACGTAAAA, the binding signal was determined as 0.366 E-score in assay [1]; 0.161 E-score in [2]; 0.336 E-score in assay [3]; 0.331 E-score in [4]; 0.35 E-score in [5]; 0.406 E-score in assay [6]. The binding signal came to 0.326 E-score in assay [7]; 0.312 E-score in assay [8]; 0.0957 E-score in assay [13]; 0.436 E-score in assay [9]; 0.368 E-score in assay [10]; 0.344 E-score in assay [11]. Moreover, the binding signal in [12] was 0.0914 E-score.
Take ACGTAACG: the binding signal in assay [1] came to 0.423 E-score; in assay [2], 0.0652 E-score; in [3], 0.436 E-score; in [4], 0.389 E-score; in [5], 0.348 E-score; in assay [6] it was 0.438 E-score. Besides, the binding signal in [7] came out at 0.411 E-score; in assay [8] it was 0.272 E-score; in assay [13] it was 0.118 E-score; in [9], 0.415 E-score; in assay [10], 0.359 E-score; in assay [11] it was 0.409 E-score. Further, the binding signal in [12] is 0.078 E-score.
For the sequence AAATTGAC, the binding signal is 0.173 E-score in assay [1]; 0.156 E-score in assay [2]; 0.134 E-score in assay [3]; 0.213 E-score in assay [4]; 0.228 E-score in assay [5]; 0.139 E-score in assay [6]. For the same sequence, the binding signal in assay [7] came out at 0.136 E-score; in assay [8], 0.194 E-score; in [13], 0.0641 E-score; in assay [9], 0.2 E-score; in [10], 0.228 E-score; in [11], 0.0875 E-score. In addition, the binding signal in assay [12] is 0.45 E-score.
As for GTACGTAA, the binding signal in assay [1] was 0.432 E-score; in [2], 0.174 E-score; in [3] it was 0.463 E-score; in assay [4] it was 0.42 E-score; in [5] it was 0.408 E-score; in assay [6] it was 0.441 E-score. Also, the binding signal in [7] came to 0.419 E-score; in assay [8], 0.276 E-score; in assay [13], 0.167 E-score; in assay [9], 0.337 E-score; in [10] it was 0.417 E-score; in [11], 0.44 E-score. Also, in assay [12], the binding signal was 0.0843 E-score.

The values above are taken from PMC4081100, “A DNA-binding-site landscape and regulatory network analysis for NAC transcription factors in Arabidopsis thaliana”.
